Screening results (PubChem)
BLM inh: qHTS Assay for Inhibitors of Bloom's syndrome helicase (BLM) | recombinant BLM DNA unwinding, fluorescence dequenching | Potency, µM (doses to about 56.1 µM), inactives show at the highest dose activity change, negative = inhibition, hits mostly inhibitors | actives 0.2% (n = 350,000);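 further: plate controls were vehicle for no effect and no enzyme for full effect; nearly all actives have a fitted effect of over 35% in size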
ERG Ets-DNA blk: qHTS for Small Molecule Inhibitors of the ERG Ets/DNA interaction. Transcriptional regulator ERG (Homo sapiens), P11308. fluorescence polarization, His-ERG Ets domain / labelled DNA. Potency, µM (doses to about 76.9 µM), for inactives: at the top dose FP activity, negative = inhibition, actives largely listed as inhibitors. actives 0.028% (n = 370,000). AID 624246, 2012; active means well fitted inhibition curve with a large enough effect in the polarisation, with a control signal flat; inconclusive means small, poorly fitted or top-dose-only effect, or effect the other way, or a change in a side signal; inactive means no such curve, though single readings can be large or run the other way; the % refers to the polarisation;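 further: polarization taken with two DNA probes labelled with fluorescein and Texas red; % of control where 0% means no effect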
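His-tagged ERG Ets domain (1 uM in the protein solution; 300mM KCl, 50mM Tris-HCl, 1mM EDTA, 1mM DTT, pH 7.5) received compound, then a probe mix of 5 nM fluorescein-DNA and 100nM Texas-615-DNA. Fluorescence polarization was read for both dyes.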
GoLoco inh red: qHTS Assay for Inhibitors of RGS12 GoLoco Motif Activity (Red Fluorophore); actives 0.44% (n = 230,000); Potency, µM (series often up to 61.6 µM), for inactives: top-dose activity, negative = inhibition, most hits filed as inhibitors; Gai1:RGS12 GoLoco peptide FP, rhodamine, 10 min; Guanine nucleotide-binding protein G(i) subunit alpha-1 (Homo sapiens), P63096; active means well fitted inhibition curve with a large enough effect, not every such curve was filed as active; inactive means no such curve, though single readings can be large or run the other way; further: on the % scale 0 is the no-effect control and ±100 the full control effect; nearly all actives have a fitted effect of over 30% in size
Target sequence (P63096 whole entry, looked up): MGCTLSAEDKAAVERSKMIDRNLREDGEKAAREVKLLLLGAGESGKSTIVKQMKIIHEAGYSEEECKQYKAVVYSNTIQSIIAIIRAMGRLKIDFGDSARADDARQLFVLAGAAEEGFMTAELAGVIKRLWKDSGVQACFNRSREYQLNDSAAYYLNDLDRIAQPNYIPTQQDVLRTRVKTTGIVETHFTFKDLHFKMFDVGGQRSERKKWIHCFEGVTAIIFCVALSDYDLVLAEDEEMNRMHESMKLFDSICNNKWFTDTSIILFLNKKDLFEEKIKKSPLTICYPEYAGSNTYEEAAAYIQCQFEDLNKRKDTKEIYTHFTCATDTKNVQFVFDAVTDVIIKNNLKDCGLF
RECQ1 inh: qHTS Assay for Inhibitors of RecQ-Like Dna Helicase 1 (RECQ1). actives 0.54% (n = 240,000). RECQ1 DNA unwinding, red fluorescence kinetic read. Potency, µM (doses to about 57.3 µM), for inactives: at the highest dose activity, negative = inhibition, most hits filed as inhibitors;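 further: plate controls were vehicle for no effect and no enzyme for full effect; nearly all actives have a fitted effect of over 30% in size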
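50 nM RECQ1T1 preincubated 15 min with compound in Tris pH 8.0 buffer with MgCl2, DTT, Tween-20 and 2.5 ug/ml poly(dI-dC); started with 200 nM TAMRA/BHQ-2 forked duplex and 2 mM ATP. Unwinding read as fluorescence (525/598 nm), two reads 2 h apart.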
TexasRed fluor: Total Fluorescence Counterscreen for Inhibitors of the Interaction of Thyroid Hormone Receptor and Steroid Receptor Coregulator 2; TRb/SRC2 Texas Red total fluorescence interference; Potency, µM (titrated, usually from 106 µM), for the others: top-dose fluorescence change, negative = quenching; actives 0.29% (n = 280,000); active means well fitted curve in either direction with a large enough effect; inconclusive means small, poorly fitted or top-dose-only effect; further: on the % scale 0 is the no-effect control and ±100 the full control effect
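Human TRβ ligand-binding domain (0.6 uM) and Texas Red SRC2 peptide (20 nM) in Tris buffer with 1 uM T3 and 5% DMSO were incubated with pinned compound for 5 hr at ambient temperature. Total fluorescence was computed as S + 2P (555/632 nm).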
TRb SRC2 PPI: qHTS for Inhibitors of the Interaction of Thyroid Hormone Receptor and Steroid Receptor Coregulator 2. Thyroid hormone receptor beta (Homo sapiens), P10828. TRbeta-SRC2 peptide binding, fluorescence polarization; receptor liganded with 1 µM T3. actives 0.065% (n = 280,000). AID 1469, 2008. Potency, µM (highest dose often 106 µM), without a hit: at the top dose activity change, negative = inhibition, usual class: inhibitors;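 further: plate controls were bound peptide for no effect and peptide without receptor for full effect; nearly all actives have a fitted effect of over 50% in size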
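Compounds were added to 0.6 uM TRb ligand-binding domain and 20 nM Texas Red-labeled SRC2 peptide in Tris buffer containing 1 uM T3, incubated 5 hr at ambient temperature, then read by fluorescence polarization.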
An asterisk follows results filed as active; ! = not confirmed by another sample; [ ] = dose if it differs, or a comment. Sampled rows, rich in hits. Any-hit rate of the full collection: about 0.71%. Unless noted, the call rests on the fitted dose curve; in most records, active means well fitted curve in the direction sought with a large enough effect; inconclusive means small, poorly fitted or top-dose-only effect, or another doubt; inactive means no such curve, though single readings can be large; an effect the other way counts as inactive or inconclusive. Potency means the concentration at half of the fitted maximal effect.

How did CN(C)C1C(=O)C(C(N)=O)=C(O)[C@@]2(O)C(=O)C3=C(O)c4c(O)cccc4[C@@](C)(O)C3CC12 (stereo partly drawn) do in these assays?
BLM inh: -7.8%; GoLoco inh red: 35.5µM*; RECQ1 inh: -1.0%; TexasRed fluor: inconclusive; TRb SRC2 PPI: -0.1%

How did COCCCn1c(N)c(C(=O)OCCOC)c2nc3ccccc3nc21 do in these assays?
BLM inh: -1.2%; ERG Ets-DNA blk: 3.4%; GoLoco inh red: 7.7%; RECQ1 inh: 8.4%; TexasRed fluor: -4.0%; TRb SRC2 PPI: -28.8%

What do the screens show for `CCCCC/C=C\C/C=C\C/C=C\C/C=C\CCCC(=O)NCC(=O)O`?
BLM inh: -12.2%; GoLoco inh red: 33.1%; RECQ1 inh: 3.55µM*!; TexasRed fluor: 2.1%; TRb SRC2 PPI: 10.2%

How did COC(=O)/C(C)=C\CC12OC(C)(C)C3CC(C=C4C(=O)c5c(OC)c6c(c(CC=C(C)C)c5OC431)OC(C)(CCC=C(C)C)C=C6)C2=O (stereo not drawn) do in these assays?
BLM inh: -9.7%; GoLoco inh red: -0.9%; RECQ1 inh: -1.1%; TexasRed fluor: -3.1%; TRb SRC2 PPI: 0.6%

Results for CCN(CC)c1ccc(N=Cc2c(O)n(Cc3ccco3)c(=O)[nH]c2=O)cc1 ?
BLM inh: -5.4%; ERG Ets-DNA blk: -2.4%; GoLoco inh red: 9.6%; RECQ1 inh: 1.0%; TexasRed fluor: -0.8%; TRb SRC2 PPI: -0.5%

Results for CC(=O)Oc1c2c(c(CC=C(C)C)c3c1C(=O)C1=CC4CC5C(C)(C)OC(C/C=C(\C)C(=O)O)(C4=O)[C@]15O3)OC(C)(CCC=C(C)C)C=C2 (stereo partly drawn) ?
BLM inh: 22.4µM*; GoLoco inh red: -11.9%; RECQ1 inh: inconclusive; TexasRed fluor: 1.6%; TRb SRC2 PPI: -6.8%

How did COc1ccc(CCNCc2sccc2C)cc1OC do in these assays?
BLM inh: -5.2%; ERG Ets-DNA blk: 3.4%; GoLoco inh red: 25.1µM*; RECQ1 inh: 9.5%; TexasRed fluor: -0.7%; TRb SRC2 PPI: -5.5%

Results for CN1CCN(c2ccccc2N)CC1 ?
BLM inh: -0.6%; ERG Ets-DNA blk: -6.2%; GoLoco inh red: 25.1µM*; RECQ1 inh: inactive; TexasRed fluor: 14.6%; TRb SRC2 PPI: -22.2%

What do the screens show for `CCOC(=O)C(C)OC(=O)c1cc(Oc2ccc(C(F)(F)F)cc2Cl)ccc1[N+](=O)[O-]` (stereo not drawn)?
TexasRed fluor: -0.5%[201 µM]; TRb SRC2 PPI: -5.7%[201 µM]

Results for CCCCC/C=C\C/C=C\C/C=C\C/C=C\CCCC(=O)NCCCC(=O)O ?
BLM inh: 99.9%; GoLoco inh red: 7.8%; RECQ1 inh: -24.7%; TexasRed fluor: 0.9%; TRb SRC2 PPI: -11.2%

How did [CH3][Hg][Cl] do in these assays?
GoLoco inh red: 25.1µM*; RECQ1 inh: 11.0%; TexasRed fluor: -3.6%; TRb SRC2 PPI: -4.5%

What do the screens show for `CCCCC/C=C\C/C=C\C/C=C\C/C=C\CCCC(=O)Nc1ccc(O)cc1C`?
BLM inh: -22.7%; GoLoco inh red: 9.1%; RECQ1 inh: -15.9%; TexasRed fluor: 3.55µM*![quencher]; TRb SRC2 PPI: -15.6%

What do the screens show for `COc1cccc2c1C(=O)c1c(O)c3c(c(O)c1C2=O)C[C@](O)(/C(C)=N\O)C[C@@H]3O[C@H]1C[C@H](N)[C@@H](O)[C@H](C)O1`?
GoLoco inh red: 0.631µM*

How did CCCCNC(=O)OCC#CI do in these assays?
TexasRed fluor: -8.4%[201 µM]; TRb SRC2 PPI: 0.1%[201 µM]
